According to PubChem BioAssay AID1022 (Emory University Molecular Libraries Screening Center, 2008):
In all, about 220,000 compounds went through this assay and about 3,300 (1.5%) were called active.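 Rule for the calls: active = compounds that cut the protein-peptide binding signal by more than 50% relative to plate controls in a single-dose test; inactive = the rest.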 Many of the other results were omitted from the sample, so actives are more common in it than they were.

molecular target: Induced myeloid leukemia cell differentiation protein Mcl-1 (Homo sapiens) (UniProt Q07820); test: disruptors of Mcl-1 and Noxa BH3 peptide – biochemical, TR-FRET, 1536-well, primary screen (AID 1022); settings: TR-FRET Mcl-1/Noxa peptide binding, 2 h; at 21.7 µM; hits give high values;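 note: His-tagged Mcl-1 with rhodamine Noxa BH3 peptide and terbium anti-His antibody; 0% = Mcl-1 plus Noxa peptide wells and 100% = peptide-only wells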
Sequence (Q07820 whole entry, looked up): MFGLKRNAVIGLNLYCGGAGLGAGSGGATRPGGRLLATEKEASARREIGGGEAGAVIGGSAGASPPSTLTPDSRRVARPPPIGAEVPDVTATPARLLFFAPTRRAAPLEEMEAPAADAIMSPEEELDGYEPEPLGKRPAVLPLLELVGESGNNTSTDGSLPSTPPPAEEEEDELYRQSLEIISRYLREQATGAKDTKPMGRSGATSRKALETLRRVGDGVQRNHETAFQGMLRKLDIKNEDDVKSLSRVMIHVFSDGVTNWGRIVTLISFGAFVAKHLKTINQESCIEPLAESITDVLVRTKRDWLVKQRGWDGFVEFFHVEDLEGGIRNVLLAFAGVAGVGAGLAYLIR

inhibition, active:
Oc1c(Cl)cc(Cl)c(Cl)c1Cc1c(O)c(Cl)cc(Cl)c1Cl 104%
CSc1nnc(SCc2nc3sc(C(=O)O)c(C)c3c(=O)[nH]2)s1 70.6%
Cc1ccc(NS(=O)(=O)c2ccc(N/N=C/c3ccccc3OCC(=O)O)c([N+](=O)[O-])c2)c(C)c1 56.7%
COc1cc(OC)c(C(=O)Nc2ccc(N(C)C)cc2)cc1OC 51.8%
NC(=O)c1c(Nc2nc3c(F)cccc3s2)sc2c1CCCC2 94.4%
COCCn1nnnc1C(c1cc2ccc(OC)cc2[nH]c1=O)N1CCc2ccccc2C1 (centres undefined) 58.9%
CCCCN(CC)CCCNC(=O)c1ccc(CSc2nc3ccncc3[nH]2)cc1 63%
CCn1cc(C(=O)NCc2ccc3c(c2)OCO3)c2cc(OC)c(OC)cc2c1=O 74.5%
O=C(NCCCN1CCN(c2ccc(F)cc2)CC1)Nc1ccc([N+](=O)[O-])cc1 52%
CC1=C/C(=N\OS(=O)(=O)c2ccccc2)C=CC1=O 61.2%
c1ccc(CSc2nnc(-c3ccco3)c(-c3ccco3)n2)cc1 108%
O=C(Nc1ccc(Cl)cc1)N1CCc2[nH]c3ccccc3c2C1 104%
COC(=O)/C=C\C(=O)Nc1cccc([N+](=O)[O-])c1 64.5%
COc1ccc2nc(Nc3nc4ccc(NC(C)=O)cc4s3)sc2c1 70.9%
Cc1ccc(-c2n[nH]c(=S)n2/N=C/c2cc3c(cc2[N+](=O)[O-])OCO3)cc1 63.6%
CC(C)c1ccc2c(c1)c(SC(C)(C)C)c(CC(C)(C)C(=O)O)n2Cc1ccc(Cl)cc1 68.7%
Clc1ccc(C2=CSC3=Nc4cccc5cccc(c45)N23)cc1 61.8%
COc1ccc(Cc2nnc(NC(=O)Cc3cccs3)s2)cc1 101%

inhibition, inactive:
Cc1nc(-c2ccc(Cl)cc2)sc1C(=O)NN -14.8%
Cn1nccc1NC(=O)CC(CC(=O)O)c1ccccc1 (centres undefined) -13%
O=C(c1ccc(F)cc1)C1CCN(Cc2cn[nH]c2-c2ccccc2)CC1 -14.2%
COc1ccc(CC(=O)Nc2ccccc2NC(=O)c2ccco2)cc1OC 36.8%
Brc1ccc(CSc2ccc(-c3ccco3)nn2)cc1 5.62%
O=C(C1=C(O)C(=O)N(Cc2ccccc2)C1c1ccco1)c1ccco1 (centres undefined) 24.5%
Cc1nn(CC(=O)Nc2ccc(C#N)cc2)c(C)c1[N+](=O)[O-] -6.04%
Cc1c(-c2cccc(Cl)c2)nc2ccccc2c1C(=O)OCC(=O)N(C)C1CCS(=O)(=O)C1 (centres undefined) 13.3%
CSC1=NCCN1C(=O)Cc1cccc2ccccc12 -0.87%
COc1ccc2nc(Nc3nc4cc5c(cc4s3)OCCO5)sc2c1 -76.2%
Cc1ccnc(Nc2nc3ccccc3s2)n1 -8.28%
CN(C)c1cc(-c2ccc(F)cc2)oc(=O)c1Cl 11.2%
Cc1noc(C)c1S(=O)(=O)Nc1cc(C(F)(F)F)ccc1N1CCOCC1 -6.09%
COc1ccc(NC(=S)NCCN2CCC(C)CC2)cc1 19.6%
C=C(C)COc1ccc(-c2nc(N)ncc2-c2ccccc2OC)c(O)c1 19.2%
Cc1ccc(NNC(=O)c2c(F)cccc2Cl)cc1Cl 0.81%
Cc1ccc(/C=C/C(=O)Nc2cc(S(=O)(=O)N3CCCCCC3)ccc2OCC(F)(F)F)o1 22.8%
Cn1cnc([N+](=O)[O-])c1Sc1n[nH]c(N)n1 3.28%
CC(C)(C)c1ccc(NC(=O)COC(=O)CCc2nc3ccccc3c(=O)[nH]2)cc1 0.96%
O=C(Nc1ccc(F)cc1)N1CCN(c2ccc(F)cc2)CC1 -20.8%
O=C(NC1CCCCC1)N1CCc2[nH]c3ccccc3c2C1 -13%
COc1cccc(C2Nc3cccc4cccc(c34)N2)c1 34.5%
Cc1nnc(Nc2ccccc2F)s1 -14.1%
Cc1cc(NCc2cccnc2)no1 -9.18%
Cc1cccc(N=C2NC(=O)/C(=C/c3cn(C)c4ccccc34)S2)c1 4.96%
Cc1cc(C)cc(NC(=O)C2CCN(c3nc(C)cc(C)n3)CC2)c1 -11.6%
CCc1nnc(NC(=O)/C=C/c2ccc(C)o2)s1 19.4%
CC(O)c1nc2c(c(=O)n(C)c(=O)n2C)n1C (centres undefined) -1.58%
Cc1cnc(NC(=O)Cn2cnc3c2c(=O)n(C)c(=O)n3C)s1 3.66%
Cc1cccc(NC(=O)CSc2nnc(CCNC(=O)OC(C)(C)C)o2)c1C -10.6%
O=C(CSc1nnc(-c2ccco2)n1Cc1ccccc1)NC(=O)NCc1ccco1 31.8%
CC(=O)N1N=C(c2ccncc2)OC1(Cc1ccccc1)Cc1ccccc1 5.2%
CC(NCc1ccccc1OC1CCCC1)c1ccccc1 (centres undefined) -3.22%
O=C(Nc1ccc(Cl)cc1)Nc1ccc(Oc2cccnc2)nc1 26.5%
O=C(NCc1ccc(F)cc1)C1CCC(CNc2c(N3CCOCC3)c(=O)c2=O)CC1 (centres undefined) -8.83%
NC(=O)[C@H]1CC2(CC(c3cccc(NC(=O)[C@H]4CCC(=O)N4)c3)=NO2)CN1C(=O)c1ccccc1C(=O)c1ccccc1 (some centres undefined) 3.36%
CCCN(CCC)S(=O)(=O)c1ccc(C(=O)NNC(=O)c2cc(OC)c(OC)c(OC)c2)cc1 14.9%
COc1ccccc1Cn1c(CO)nc2ccccc21 7.12%
CCCCCCCC(=O)OC(CN1CCCCCC1)CN1CCCC1=O (centres undefined) -0.02%
O=C(Cc1ccccc1)N1N=C(c2ccncc2)CC1(O)C(F)(F)F (centres undefined) -12.4%
COc1ccc(OC)c(C(=O)c2ccc(Cl)cc2)c1 6.99%
CC(C)(C)c1ccc(CCC2OCC(CN3CCOCC3)O2)cc1 (centres undefined) -0.05%
NC(=O)c1c(NC(=O)CSc2nc(N)cc(=O)[nH]2)sc2c1CCCC2 39.5%
Nc1nnnn1/N=C/c1cc([N+](=O)[O-])ccc1O -18%
O=[N+]([O-])c1ccc(N=Cc2c(O)ccc3ccccc23)cc1 -1.02%
Cc1ccc2c(c1)c1ncn(Cc3ccc(F)cc3)c(=O)c1n2C -20.4%
O=C(NC1CC1)c1ccc2c(c1)NC(=O)c1ccccc1S2 -14.5%
Cc1nnc(N/N=C/c2cccs2)[nH]c1=O -2.37%
CC(C)C(NC(=O)c1ccc(Cl)cc1)C(=O)O (centres undefined) 1.56%
O=C(N/N=C/c1ccco1)c1csc2c1CCCC2 5.75%
CCN(CC)C(=O)CSc1nc2ccccc2o1 7.79%
c1ccc2sc(NN=C3CCCC3)nc2c1 5.28%
Cn1nc(C(F)(F)F)cc1-c1ccc(/C=C(\C#N)C(=O)c2cccc(C(F)(F)F)c2)s1 8.47%
COc1ccc(OC)c(Nc2nc3ccccc3n3cnnc23)c1 16.9%
CCc1c(C)nc2cc(-c3cccs3)[nH]n2c1=O 7.24%
CC(=O)N/C(=C\c1ccc(F)cc1)C(=O)NC(Cc1ccccc1)C(=O)O (centres undefined) -9.17%
N#CCC(=O)N/N=C/c1cn(Cc2ccc3ccccc3c2)c2ccccc12 27.9%
CC(NC(=S)Nc1ccccc1)C(c1cccs1)N1CCOCC1 (centres undefined) -2.6%
CC(CO)(CO)NC(=O)c1ccc(=O)[nH]n1 4.69%
O=C(NCc1ccco1)c1nc(-c2ccccc2)n(-c2ccccc2)n1 -7.46%
Cn1nccc1NC(=O)Nc1ccc(OC(F)(F)F)cc1 -2.66%
O=C(COC(=O)C1CCCCC1)Nc1ccc([N+](=O)[O-])cc1 -0.21%
COc1ccccc1OCC(=O)O/N=C(\N)c1ccccn1 17.8%
O=C(/C=C/c1ccccc1[N+](=O)[O-])OC1CCCCC1=O (centres undefined) 5.64%
CC(=O)NC(CC(=O)Nc1nccs1)c1ccccc1 (centres undefined) -8.98%
CCn1c2ccccc2c2cc(NC(=O)CNC)ccc21 43.9%
CCCCSc1nc2ccccc2[nH]1 12.9%
COc1ccc(OC)c(C(c2nnnn2C(C)(C)C)N2CCc3ccccc3C2)c1 (centres undefined) 23.3%
CCNC(=O)CCc1nc(-c2ccc(C)cc2)no1 -1.4%
COc1cc(C(F)(F)F)nc2c(Br)c(C(C)(C)C)nn12 7.39%
O=C(CSCC(=O)Nc1cccc([N+](=O)[O-])c1)Nc1ccccc1 -8.73%
Cc1ccc(NS(=O)(=O)c2ccc(C)c(NC(=O)COc3ccc4ccccc4c3)c2)c(C)c1 -15.7%
CCOc1ccc(-c2n[nH]c(=S)n2/N=C/c2cc3c(cc2[N+](=O)[O-])OCO3)cc1 48.5%
COc1ccc(N2CCC(CNC(=S)Nc3c(C)cccc3C)C2)cc1 (centres undefined) 17.1%
CCc1nnc(NC(=O)c2sc3nc(C)cc(COC)c3c2N)s1 22.4%
Cc1nc(C(=O)N2CCCC(C(=O)c3ccc(Cl)cc3)C2)cs1 (centres undefined) -4.61%
